This is an account of results in the antibiotic and cytotoxicity screens of Wong et al. (2023).

Out of some 39,000 compounds screened, about 1,500 (3.8%) were called active. This is one part of a sample in which actives are shown more often than they occur.

The subject of the assay is HSkMC (human skeletal muscle cells). The assay is described as follows: cytotoxicity call (relative viability < 0.9). The conditions noted are these: 10 µM.
For `O=C(C[C@@H]1C[C@@H]2c3cc(NC(=O)Nc4ccc(C(F)(F)F)cc4)ccc3O[C@@H]2[C@H](CO)O1)NCc1cc(F)ccc1F`, the cytotoxicity call is “inactive”.
For the compound `Cc1noc(C)c1NC(=O)Nc1ccc2c(c1)C(=O)N([C@H](C)CO)C[C@@H](C)[C@@H](CN(C)Cc1ccc3c(c1)OCO3)OCCCC[C@@H](C)O2`, the cytotoxicity call was “inactive”.
To `O=C(C[C@H]1C[C@H]2c3cc(NS(=O)(=O)c4ccccc4)ccc3O[C@H]2[C@H](CO)O1)NCC(F)(F)F` belongs “inactive”; to `C[C@H](CO)N1C[C@H](C)[C@@H](CN(C)C(=O)Nc2cccc(Cl)c2Cl)OCc2ccccc2-c2c(n(C)c3ccccc23)C1=O`, “active”.
With `Nc1nnc(CC(=O)O)[nH]1`, the cytotoxicity call was “inactive”.
On to `C[C@@H]1CCCCO[C@H](CN(C)Cc2ccccc2)[C@H](C)CN([C@H](C)CO)C(=O)c2cc(NC(=O)Nc3ccc(F)cc3)ccc2O1`, for which the cytotoxicity call is “inactive”.
In the case of `CCc1ccc(NC(=O)C2CCN(S(=O)(=O)c3c(C)[nH]c(=O)[nH]c3=O)CC2)cc1`, the cytotoxicity call is “inactive”.
To `C[C@H](CO)N1C[C@H](C)[C@H](CN(C)C(=O)Nc2ccc(C(F)(F)F)cc2)OCCCC[C@H](C)Oc2ccc(NC(=O)Nc3ccc(C(F)(F)F)cc3)cc2C1=O` belongs “active”; to `C[C@@H]1CN([C@@H](C)CO)C(=O)c2cccc(NC(=O)Nc3ccc(C(F)(F)F)cc3)c2O[C@H]1CN(C)Cc1ccc(Oc2ccccc2)cc1`, “active”; to `CCN(CC)CCOc1ccc(Nc2ncc3cc(-c4c(Cl)cccc4Cl)c(=O)n(C)c3n2)cc1`, “active”.
Consider `C[C@@H]1CCCCO[C@@H](CN(C)C(=O)C2CCCCC2)[C@H](C)CN([C@H](C)CO)C(=O)c2cc(NC(=O)Nc3ccc4c(c3)OCO4)ccc2O1`, for which the cytotoxicity call was “inactive”.
With `C[C@H]1CCCCO[C@H](CN(C)CC2CCCCC2)[C@@H](C)CN([C@@H](C)CO)C(=O)c2cc(NC(=O)Nc3ccc(F)cc3)ccc2O1`, the cytotoxicity call was “inactive”.
Turning to `COc1cccc(CNC(=O)c2cc3c(c(-c4cccc(-c5cccc(C#N)c5)c4)n2)[C@@H](CCO)N([S@](=O)C(C)(C)C)C3)c1`, the cytotoxicity call was “inactive”.
In the case of `C[C@H]1CN([C@@H](C)CO)C(=O)Cc2cc(NS(C)(=O)=O)ccc2O[C@H]1CN(C)Cc1ccc(C(F)(F)F)cc1`, the cytotoxicity call was “inactive”.
In the case of `COc1ccccc1C#Cc1ccc2c(c1)O[C@H](CN(C)Cc1cncnc1)[C@@H](C)CN([C@H](C)CO)S2(=O)=O`, the cytotoxicity call was “inactive”.
To `O=C(N[C@@H](c1ccccc1)c1ccc2ccccc2n1)C1CCN(CCOc2ccc(Cl)cc2)CC1` belongs “inactive”; to `C[C@H]1CN([C@@H](C)CO)C(=O)c2cccc(NC(=O)C3CCCCC3)c2O[C@@H]1CN(C)Cc1ccc(Cl)c(Cl)c1`, “inactive”.
On to `C[C@H](CO)N1C[C@H](C)[C@@H](CN(C)Cc2ccc(Cl)c(Cl)c2)Oc2c(NC(=O)c3ccc(-c4nccs4)cc3)cccc2C1=O`, for which the cytotoxicity call is “inactive”.
In the case of `Cc1noc(C)c1NC(=O)Nc1cccc2c1O[C@H](CN(C)Cc1ccc(C(F)(F)F)cc1)[C@@H](C)CN([C@@H](C)CO)C2=O`, the cytotoxicity call is “inactive”.
Regarding `CCc1c(Cl)c(O)c(Cl)c(O)c1C(=O)O[C@H]1[C@H](O)[C@H](OC)[C@H](OC/C2=C\C=C\C[C@H](O)/C(C)=C/[C@H](CC)[C@@H](O[C@@H]3OC(C)(C)[C@@H](OC(=O)C(C)C)[C@H](O)[C@@H]3O)/C(C)=C/C(C)=C/C[C@@H]([C@@H](C)O)OC2=O)O[C@@H]1C`, the cytotoxicity call is “active”.
Take `C[C@H]1CN([C@@H](C)CO)C(=O)c2cc(NC(=O)Nc3ccccc3)ccc2O[C@H]1CN(C)Cc1ccc(Oc2ccccc2)cc1`: the cytotoxicity call is “inactive”.
For the compound `Cc1ccc(OC(=O)N(C)C[C@@H]2OCc3ccccc3-c3ccccc3C(=O)N([C@@H](C)CO)C[C@@H]2C)cc1`, the cytotoxicity call was “inactive”.
Regarding `C[C@H]1O[C@@H](OC[C@H]2O[C@@H](O[C@H]3CC[C@]4(C)[C@H]5CCC6=C(CC[C@@]7(C(=O)O[C@@H]8O[C@H](CO)[C@@H](O)[C@H](O)[C@H]8O[C@@H]8O[C@H](CO)[C@@H](O)[C@H](O)[C@H]8O)CCC(C)(C)C[C@@H]67)[C@]5(C)CC[C@H]4C3(C)C)[C@H](O)[C@@H](O)[C@@H]2O)[C@H](O)[C@@H](O)[C@@H]1O`, the cytotoxicity call was “inactive”.
Take `COc1nsnc1N1CCOCC1`: the cytotoxicity call was “inactive”.
`NCc1cccc(-c2ccccc2)c1`: the cytotoxicity call is “inactive”.
Take `C[C@H]1CCCCO[C@H](CN(C)CC2CC2)[C@@H](C)CN([C@@H](C)CO)C(=O)c2cc(NC(=O)C3CCCCC3)ccc2O1`: the cytotoxicity call is “inactive”.
To `Cc1noc(C)c1S(=O)(=O)N(C)C[C@@H]1OCCCC[C@@H](C)Oc2ccc(NC(=O)Nc3ccccc3)cc2C(=O)N([C@@H](C)CO)C[C@@H]1C` belongs “inactive”; to `CC(C)c1nc(/N=C/N(C)C)nc(=O)n1C`, “inactive”.
For `C[C@@H]1CN([C@H](C)CO)C(=O)c2cc(NC(=O)Nc3ccc(C(F)(F)F)cc3)ccc2O[C@@H]1CN(C)Cc1ccncc1` the value was “inactive”; for `C[C@@H]1CN([C@H](C)CO)C(=O)c2cccc(NC(=O)Nc3ccc(C(F)(F)F)cc3)c2O[C@@H]1CN(C)Cc1ccc(Cl)c(Cl)c1`, “active”.
As for `CNC[C@H]1OCCCC[C@@H](C)Oc2ccc(NC(=O)Nc3cccc4ccccc34)cc2C(=O)N([C@H](C)CO)C[C@@H]1C`, the cytotoxicity call is “inactive”.
As to `C[C@@H]1CN([C@H](C)CO)C(=O)Cc2cc(NC(=O)Nc3ccc4c(c3)OCO4)ccc2O[C@H]1CN(C)Cc1ccc(Cl)c(Cl)c1`, the cytotoxicity call was “inactive”.
As to `Cc1noc(C)c1S(=O)(=O)Nc1ccc2c(c1)CC(=O)N([C@@H](C)CO)C[C@@H](C)[C@H](CN(C)C(=O)NC(C)C)O2`, the cytotoxicity call is “inactive”.
Turning to `C[C@@H]1CN([C@@H](C)CO)C(=O)Cc2cc(NS(=O)(=O)c3cn(C)cn3)ccc2O[C@H]1CN(C)S(=O)(=O)c1ccc(F)cc1`, the cytotoxicity call is “inactive”.
To `CCCCOc1cc(C(=O)NCCN(CC)CC)c2ccccc2n1.Cl` belongs “inactive”.
With `C[C@H](NC(=O)[C@@H](Cc1ccc2ccccc2c1)NC(=O)[C@@H](C)N)C(=O)N[C@@H](Cc1c[nH]c2ccccc12)C(=O)N[C@H](Cc1ccccc1)C(=O)N[C@@H](CCCCN)C(N)=O`, the cytotoxicity call was “inactive”.
For the compound `O=C(C[C@H]1CC[C@@H]2[C@H](COC[C@@H](O)CN2S(=O)(=O)c2cccc(F)c2)O1)NCCCN1CCOCC1`, the cytotoxicity call is “inactive”.
With `C[C@@H]1CN([C@H](C)CO)C(=O)c2cccc(NC(=O)Nc3ccc4c(c3)OCO4)c2O[C@H]1CN(C)Cc1ccc(-c2ccccc2)cc1`, the cytotoxicity call is “inactive”.
`C[C@H]1CN([C@@H](C)CO)C(=O)CCCn2cc(nn2)CO[C@@H]1CN(C)C(=O)c1ccc(N2CCN(C)CC2)cc1`: the cytotoxicity call is “inactive”.
For `COc1cc([C@@H]2c3cc4c(cc3[C@@H](O[C@@H]3O[C@@H]5CO[C@@H](C)O[C@H]5[C@H](O)[C@H]3O)[C@@H]3COC(=O)[C@@H]23)OCO4)cc(OC)c1O`, the cytotoxicity call was “inactive”.
To `C[C@@H]1CCCCO[C@H](CN(C)Cc2ccc(C(F)(F)F)cc2)[C@H](C)CN([C@@H](C)CO)C(=O)c2cc(NS(=O)(=O)c3ccccc3)ccc2O1` belongs “inactive”; to `C[C@H](CO)N1C[C@H](C)[C@@H](CN(C)S(C)(=O)=O)Oc2ccc(NS(=O)(=O)c3cccs3)cc2CC1=O`, “inactive”.
As to `C[C@H](CO)N1C[C@H](C)[C@@H](CN(C)C(=O)Cc2ccccc2)Oc2ncc(C#CC3(O)CCCC3)cc2C1=O`, the cytotoxicity call was “inactive”.
Regarding `CN1CCN(C(=O)C[C@@H]2CC[C@@H]3[C@H](COC[C@H](O)CN3C(=O)C3CCCC3)O2)CC1`, the cytotoxicity call was “inactive”.
To `C[C@@H]1CN([C@@H](C)CO)C(=O)c2cc(NS(=O)(=O)c3ccc(Cl)cc3)ccc2O[C@H]1CN(C)Cc1ccc(-c2ccccc2)cc1` belongs “active”.
Take `O=C1N(CCS(=O)(=O)c2ccccc2)Cc2ccccc2C[C@@]12COC(c1ccc(OCCCO)cc1)=N2`: the cytotoxicity call is “active”.
With `COc1ccccc1C#Cc1ccc2c(c1)O[C@H](CN(C)Cc1cccnc1)[C@H](C)CN([C@@H](C)CO)S2(=O)=O`, the cytotoxicity call is “inactive”.
Turning to `C[C@H](O)C1=C[C@]2(CC[C@@H]3C(C(=O)O)=CO[C@@H](O[C@@H]4O[C@H](CO)[C@@H](O)[C@H](O)[C@H]4O)[C@@H]32)OC1=O`, the cytotoxicity call is “inactive”.
To `C[C@@H]1CCCCO[C@@H](CN(C)Cc2ccc(Cl)c(Cl)c2)[C@@H](C)CN([C@@H](C)CO)C(=O)c2cc(NS(=O)(=O)c3ccc(Cl)cc3)ccc2O1` belongs “active”; to `CCCNC(=O)C[C@H]1CC[C@H]2[C@@H](COc3ccc(NS(=O)(=O)c4ccccc4C)cc3C(=O)N2C)O1`, “inactive”.
As for `CN1CCN(c2nc3c(c(=O)[nH]c(=O)n3C)n2CC(=O)c2ccc(Cl)cc2)CC1`, the cytotoxicity call is “inactive”.
In the case of `C[C@@H]1CCCCO[C@@H](CN(C)C(=O)Nc2cccc3ccccc23)[C@H](C)CN([C@H](C)CO)C(=O)c2cc(NC(=O)CCC(F)(F)F)ccc2O1`, the cytotoxicity call is “inactive”.
To `C[C@@H]1CN([C@@H](C)CO)C(=O)c2cc(NC(=O)Cc3ccccc3)ccc2O[C@@H](C)CCCCO[C@H]1CN(C)Cc1ccc(C(F)(F)F)cc1` belongs “inactive”.
On to `Cc1ccc(O)c(C(C)(C)C)c1`, for which the cytotoxicity call is “inactive”.
As to `Cc1noc(C)c1NC(=O)Nc1cccc2c1O[C@@H](CN(C)C(=O)Nc1cccc3ccccc13)[C@@H](C)CN([C@@H](C)CO)C2=O`, the cytotoxicity call was “inactive”.
Consider `O=C(C[C@@H]1C[C@@H]2c3cc(NC(=O)C4CCOCC4)ccc3O[C@@H]2[C@H](CO)O1)NCCN1CCCCC1`, for which the cytotoxicity call was “inactive”.
On to `C[C@@H]1CN([C@H](C)CO)C(=O)c2cc(NS(=O)(=O)c3ccc(Cl)cc3)ccc2O[C@@H]1CN(C)Cc1ccc(Cl)c(Cl)c1`, for which the cytotoxicity call is “active”.
`C[C@H]1CN([C@@H](C)CO)C(=O)Cc2cc(NC(=O)Nc3cc(Cl)cc(Cl)c3)ccc2O[C@H]1CN(C)S(=O)(=O)c1ccc(Cl)cc1`: the cytotoxicity call was “active”.
`C[C@H](CO)N1C[C@H](C)[C@@H](CN(C)Cc2ccccc2)OCCCC[C@H](C)Oc2ccc(NC(=O)Nc3ccc(F)cc3)cc2C1=O`: the cytotoxicity call was “inactive”.
`C[C@@H]1CN([C@@H](C)CO)C(=O)c2cc(NS(=O)(=O)c3ccc(Cl)cc3)ccc2O[C@@H](C)CCCCO[C@@H]1CN(C)Cc1ccc(C(F)(F)F)cc1`: the cytotoxicity call is “inactive”.
As for `Cc1noc(C)c1S(=O)(=O)N(C)C[C@@H]1Oc2ccc(NC(=O)Cc3cn(C)c4ccccc34)cc2CC(=O)N([C@@H](C)CO)C[C@@H]1C`, the cytotoxicity call is “active”.
In the case of `O=C1N(Cc2ccccc2)Cc2ccccc2C[C@]12N=C(c1ccc(OCCCO)cc1)O[C@@H]2c1ccccc1`, the cytotoxicity call was “inactive”.
